# Cruzain noTriton: cruzain (T. cruzi) inhibition without detergent | P25779 | purified cruzain, Z-FR-AMC fluorescence, no detergent | Potency, µM, without a hit: max response, negative = inhibition, most hits filed as inhibitors | actives 2.3% (n = 200,000) | AID 1476;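 note: plate controls were enzyme without inhibitor for no effect and buffer without enzyme for full effect; nearly all actives have a fitted effect of over 40% in size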
# Target sequence (P25779 123-467 limits assumed): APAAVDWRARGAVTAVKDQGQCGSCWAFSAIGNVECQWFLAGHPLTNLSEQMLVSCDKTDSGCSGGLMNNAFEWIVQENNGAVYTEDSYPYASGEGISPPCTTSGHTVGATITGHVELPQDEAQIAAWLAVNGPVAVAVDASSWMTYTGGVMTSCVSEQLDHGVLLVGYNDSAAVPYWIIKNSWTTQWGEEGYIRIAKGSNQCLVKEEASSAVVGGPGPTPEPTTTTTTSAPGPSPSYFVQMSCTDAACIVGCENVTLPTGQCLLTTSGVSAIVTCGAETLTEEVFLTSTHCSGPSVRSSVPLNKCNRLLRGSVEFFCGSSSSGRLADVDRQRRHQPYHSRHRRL
#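 Purified cruzain at 1.5 nM, pre-incubated 15 min with compound at room temperature in 100 mM sodium acetate pH 5.5, 5 mM DTT, 0.00005% Triton X-100. Reaction started with 2 uM Z-FR-AMC; AMC fluorescence increase over 60 s gives rate.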
# Cruzain inh Det: inhibitors of Trypanosoma cruzi cruzain with detergent. purified cruzain, Z-FR-AMC fluorescence, 0.01% Triton. Potency, µM, for inactives: max response, negative = inhibition, hits mostly inhibitors. actives 0.43% (n = 200,000). AID 1478;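 note: plate controls were neutral wells for no effect and buffer without enzyme for full effect; nearly all actives have a fitted effect of over 40% in size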
#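 Cysteine protease activity tested under reducing, mildly acidic conditions (100 mM sodium acetate pH 5.5, 5 mM DTT) plus 0.01% Triton X-100. Cruzain 1.5 nM; substrate Z-FR-AMC 2 uM; 15 min compound preincubation at room temperature.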
# * marks the source's active call; other numbers are inactive results; ? = inconclusive. Only some compounds are listed: those with a hit (about 2.5% of all), similar ones and a draw of the others. Calls come from the whole dose curve; as a rule, active = well fitted curve in the direction sought with a large enough effect; inconclusive = small, poorly fitted or top-dose-only effect, or another doubt; inactive = no such curve, though single readings can be large; an effect the other way counts as inactive or inconclusive. Potency is the fitted concentration of half-maximal effect.
SMILES,Cruzain noTriton,Cruzain inh Det
Cc1ccc(NC(=O)c2cc(-c3ccc(C)o3)nc3ccccc23)cc1,-20%,0%
Cc1cccc(OCC(=O)NCc2ccncc2)c1C,-1%,-3%
O=C(CN1C(=O)C2C3CCC(C3)C2C1=O)OCC(=O)c1cccc([N+](=O)[O-])c1 (stereo not given),-11%,0%
N#Cc1cc([N+](=O)[O-])ccc1Oc1cccc(/C=N/NC(=O)c2cccc(Cl)c2)c1,25µM*,2%
COC(=O)[C@@H]1C[C@@H]2CC[C@@H](O)C[C@@H]2N1Cc1ccc(C)s1,-3%,0%
CCC(C(=O)N1CCN(c2ccccc2F)CC1)n1nc(C)c2sc3ccccc3c2c1=O (stereo not given),21%,-3%
O=C(CN1C(=O)C2CCCN2c2ncc(Cl)cc21)NCc1ccc2c(c1)OCO2 (stereo not given),25µM*,3%
COC(=O)c1ccc(CSc2nc3scc(-c4cccs4)c3c(=O)[nH]2)o1,16µM*,-7%
CC(NC(=O)Cc1ccccc1)c1nc2ccccc2[nH]1 (stereo not given),-22%,1%
O=C(Oc1ccc(N(Cc2cccs2)C2=NS(=O)(=O)c3ccccc32)cc1)c1ccccc1,?,2%
O=C(CSc1ccc(-c2nc3ccccc3[nH]2)cn1)Nc1ccc(S(=O)(=O)N2CCCC2)cc1,32µM*,-4%
O=C(CCN1CCc2ccccc2C(c2ccccc2)C1)c1ccc2c(c1)OCCO2 (stereo not given),16µM*,28µM*
Cc1ccccc1NC(C)C(=O)N/N=C/c1ccccc1OCc1cccc(Br)c1 (stereo not given),32µM*,0%
COc1ccc(-c2nn(-c3ccccc3)cc2/C=N/NC(=O)c2ccc3c(c2)OCO3)cc1,?,-4%
Cc1ccc(NC(=O)Cn2c(-c3nonc3N)nc3ccccc32)cc1Cl,7.9µM*,0%
COC(=O)c1cc2sc(C)cc2n1Cc1ccc(F)cc1Cl,5%,0%
COc1cccc([C@@H]2Oc3ccc(OC)cc3C[C@H]2OC(=O)N[C@H](C)C2CCCCC2)c1,-6%,-2%
CCn1c2ccccc2c2cc(NC(=O)Cc3ccc(S(=O)(=O)N4CCOCC4)s3)ccc21,16µM*,-2%
Cn1cccc1/C=C1\SC(=O)N(CC(=O)Nc2ccc(Cl)cc2)C1=O,?,-3%
CCOc1cc(NC(=S)Nc2ccccc2)c(OCC)cc1NC(=O)c1ccc(OC)cc1,16µM*,-3%
Cc1ccccc1OCc1nc(-c2ccc(-n3cccc3)cc2)no1,?,0%
Cc1ccc(C(=O)NC(NC(=S)Nc2ccc(S(N)(=O)=O)cc2)C(Cl)(Cl)Cl)cc1 (stereo not given),-4%,-17%
O=C(CCS(=O)(=O)c1cc(Br)cc2c1N(C(=O)C1CC1)CC2)Nc1ccc(F)cc1,-2%,2%
Cn1cc(C(c2ccccc2)c2ccc(Cl)s2)c2ccccc21 (stereo not given),?,-3%
O=C(CSc1nc2ccccc2n1Cc1c(F)cccc1Cl)N1CCN(c2ccc(F)cc2)CC1,-7%,0%
SMILES,Cruzain noTriton,Cruzain inh Det
N#Cc1ccccc1CN1C(=O)c2ccccc2Sc2ccc(C(=O)OCc3ccco3)cc21,25µM*,-7%
Cc1ccsc1CCN1C(=O)N(c2ccccc2)C(=O)C1CC(=O)Nc1ccc(Cl)cc1 (stereo not given),-8%,-6%
Cc1noc2ncc(C(=O)c3cc(F)ccc3O)cc12,-5%,1%
CCOC(=O)c1ccc2c(c1)sc1nc(-c3ccc(OCC)cc3)cn12,-1%,-1%
CCC1CSC(Nc2ccc(C(=O)/C=C/c3ccc(Br)cc3)cc2)=N1 (stereo not given),25µM*,-11%
O=c1[nH]c(SCc2ccc(F)cc2)nc2c1cnn2-c1ccc(F)cc1,16µM*,2%
CN(C)c1ccc([C@@H]2[C@@H]([N+](=O)[O-])[C@H]3C=Cc4ccccc4N3[C@H]2C(=O)c2ccc(Cl)cc2)cc1,7.9µM*,-5%
CC(C)(CO)Nc1nc(Nc2ccccc2)nc(Nc2ccccc2)n1,-2%,-14%
Cc1ccc(NS(=O)(=O)c2cnc(N)nc2)c(C)c1,-1%,-3%
COc1ccc(-c2nnc(SCC(=O)Nc3cccc(C(F)(F)F)c3)s2)cc1,-19%,-2%
CCOC(=O)c1nn(-c2cccc(OC)c2)c2nc(Nc3ccccc3)cc(=O)n12,?,-6%
ONC(=Nc1ccc(Cl)cc1)c1ccc(Cl)cc1,-6%,-7%
CCC(C(=O)NC1CCCCC1)n1c(SCc2cccc(C)c2)nc2ccncc21 (stereo not given),?,14µM*
Cc1cc(C)nc(N/N=C/C=C/c2ccccc2)n1,-3%,-7%
N#Cc1c(-c2ccccc2)cc(-c2ccccc2)nc1SCC(O)CS(=O)(=O)Cc1ccccc1 (stereo not given),20µM*,-2%
CC(=O)c1ccc(NC(=O)Cn2c(=O)nc(-c3ccccc3)c3cc(Cl)ccc32)cc1,1%,-1%
NC1=C(c2ccc(F)cc2)C(=O)CS1,16µM*,?
COc1ccc(Cn2c(O)c(C=Nc3ccccc3)c3ccccc3c2=O)cc1,?,-5%
COC(=O)c1sccc1NC(=O)/C=C\c1ccc(Cl)cc1Cl,3.2µM*,3%
Cc1cccc(OCCOc2ccc(/C=N/NC(=O)Cc3nnc(N)s3)cc2)c1,5µM*,3%
COC(=O)c1c(NC(=O)c2cc(=O)c3cc(C)cc(C)c3o2)sc2c1CCC2,-6%,-1%
COc1cccc(-c2nc(NCCN3CCOCC3)c3ccccc3n2)c1,-1%,1%
COC(=O)C(C)Sc1nc2c([nH]c3ccccc32)c(=O)n1-c1ccc(OC)cc1 (stereo not given),-2%,-4%
COc1ccc(NCc2cc3cc4c(cc3n(CC(=O)Nc3ccc(C)cc3C)c2=O)OCO4)cc1,?,-7%
Cc1cc(C)cc(NC(=O)c2cc(S(=O)(=O)N3CCCCC3)c[nH]2)c1,-18%,1%
SMILES,Cruzain noTriton,Cruzain inh Det
Fc1ccc(CSc2ccc3nnc(-c4cccs4)n3n2)cc1,?,-2%
COC(=O)c1c(NC(=O)c2ccc(C(C)(C)C)cc2)sc2c1CCC(C)C2 (stereo not given),-8%,-4%
COc1ccc(N2C(=O)CS(=O)(=O)C23C(=O)N(Cc2c(F)cccc2Cl)c2ccccc23)cc1 (stereo not given),7.9µM*,-3%
Cc1ccc(CNC(=O)c2ccc(CS(=O)(=O)c3ccccc3C)o2)cc1,-2%,-2%
Cc1ccccc1Cn1ccc(-c2ccc(Cl)cc2)c(C#N)c1=O,25µM*,-8%
COc1cccc(/C=C2/SC(=O)N(CC(=O)N3CCc4ccccc4C3)C2=O)c1OCC(=O)O,?,-1%
c1cc(-c2ccncc2)ccn1,-5%,1%
CCN(CC)c1ccc2cc(-c3nc(-c4cccs4)no3)c(=O)oc2c1,-15%,-1%
Cc1cccc(-c2nnc3n(CCc4ccccc4)c(=O)c4ccccc4n23)c1,1%,-2%
COC(=O)[C@@]1(Cc2ccc(OC)cc2)[C@H]2c3cc(C(=O)N(C)C)n(Cc4cccc5ccccc45)c3C[C@H]2CN1C(=O)c1ccccc1,?,-10%
Cc1cccc(C2=NN(c3ccccc3)[C@H](CO)[C@H]2c2ccccc2)c1,?,-1%
CCCCCCCCCCCCCCCC(=O)OC(CC(=O)O)C[N+](C)(C)C (stereo not given),?,-11%

# Assay outcomes: PubChem BioAssay, National Center for Advancing Translational Sciences (NCATS)
